According to PubChem BioAssay (NCATS):
Values joined by “and” are separate entries in the source; they are usually repeats but may differ in a detail not shown here. Equal entries are not always repeated. Records with an inconclusive call do not appear. Active and inactive are the calls of the source. Unless noted, calls follow the shape of the full dose curve.

Experiments:
[1] = qHTS assay for small molecule agonists of retinoid X receptor alpha signaling (AID 588544); conditions: HEK293T RXRa-UAS-bla, beta-lactamase reporter, 18 h; 530 nm emission;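 as to activation: 0% = DMSO basal wells and 100% = reference agonist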
[2] = biological target: Retinoic acid receptor RXR-alpha (Homo sapiens) (UniProt P19793); assay: as above; conditions: HEK293T RXRa-UAS-bla, beta-lactamase reporter, 18 h; series mostly up to 76.7 µM
Retinoic acid receptor RXR-alpha (Homo sapiens), sequence (P19793 whole entry, looked up): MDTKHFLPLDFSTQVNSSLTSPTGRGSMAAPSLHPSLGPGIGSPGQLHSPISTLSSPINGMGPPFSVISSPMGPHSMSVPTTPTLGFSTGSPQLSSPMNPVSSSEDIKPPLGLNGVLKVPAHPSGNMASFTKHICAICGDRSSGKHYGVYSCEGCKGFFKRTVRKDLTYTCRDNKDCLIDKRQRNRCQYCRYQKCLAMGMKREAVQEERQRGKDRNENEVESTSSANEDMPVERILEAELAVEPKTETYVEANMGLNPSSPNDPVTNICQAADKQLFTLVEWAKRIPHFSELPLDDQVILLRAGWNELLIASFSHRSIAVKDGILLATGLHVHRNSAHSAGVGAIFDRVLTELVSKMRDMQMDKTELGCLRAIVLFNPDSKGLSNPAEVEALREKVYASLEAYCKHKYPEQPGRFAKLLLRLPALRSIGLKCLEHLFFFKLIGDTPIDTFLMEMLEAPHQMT

[3] = biological target: Thyroid hormone receptor beta (Homo sapiens) (UniProt P10828); assay: qHTS assay for small molecule agonists of thyroid hormone receptor beta signaling (AID 588545); conditions: TR-UAS-bla GripTite HEK 293, beta-lactamase ratio, agonist mode, 18 h, percent of T3 response, DMSO as zero; series mostly up to 76.7 µM;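 also: 0% = DMSO only and 100% = 10 nM T3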
Thyroid hormone receptor beta (Homo sapiens), sequence (P10828 whole entry, looked up): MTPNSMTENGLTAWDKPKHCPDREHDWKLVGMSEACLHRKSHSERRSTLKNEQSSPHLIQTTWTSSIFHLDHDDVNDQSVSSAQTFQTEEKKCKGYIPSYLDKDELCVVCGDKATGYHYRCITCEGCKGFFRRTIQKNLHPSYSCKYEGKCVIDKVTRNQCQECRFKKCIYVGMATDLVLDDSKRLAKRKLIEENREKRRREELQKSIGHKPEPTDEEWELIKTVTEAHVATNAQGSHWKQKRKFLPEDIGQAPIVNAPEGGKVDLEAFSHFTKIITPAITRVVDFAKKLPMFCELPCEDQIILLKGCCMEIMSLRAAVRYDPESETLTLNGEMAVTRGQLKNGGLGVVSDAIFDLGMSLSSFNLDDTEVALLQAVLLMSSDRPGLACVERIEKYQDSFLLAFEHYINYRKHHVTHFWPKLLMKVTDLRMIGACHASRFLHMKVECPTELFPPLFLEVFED
Method in brief: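 Beta-lactamase reporter activity under TR response element control is measured in HEK 293 cells after 18 hrs compound exposure. Signal is ratiometric CCF4 fluorescence, 460/530 nm.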

[4] = qHTS assay for small molecule antagonists of retinoid X receptor alpha signaling (AID 588546; active = well fitted inhibition curve with a large enough effect in the signal ratio, with a control signal flat, not every such curve was filed as active; the % refers to the signal ratio;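 also: cells stimulated with 9-cis-retinoic acid as agonist; % is scaled to controls: 0 for no effect and ±100 for the full control effect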); conditions: HEK293T RXRa-UAS-bla, beta-lactamase ratio, antagonist mode; measured here: W530 green channel, cytotoxicity proxy
Method in brief: (§1)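 Beta-lactamase reporter inhibition, read as CCF4 fluorescence ratio (ex 405, em 460/530 nm) after 2 h at RT. HEK293T UAS-bla cells, 2500/well, were stimulated with 9-cis-RA at 500 or 100 nM final alongside test compound for 18 h at 37 C.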

[5] = biological target: Retinoic acid receptor RXR-alpha (Homo sapiens) (UniProt P19793); assay: as above; conditions: HEK293T RXRa-UAS-bla, beta-lactamase ratio, antagonist mode
Method in brief: as §1

[6] = biological target: Thyroid hormone receptor beta (Homo sapiens) (UniProt P10828); assay: qHTS assay for small molecule antagonists of thyroid hormone receptor beta signaling (AID 588547; active = well fitted inhibition curve with a large enough effect in the signal ratio, with a control signal flat, not every such curve was filed as active; the % refers to the signal ratio;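 also: cells stimulated with 0.4 nM T3 agonist during compound exposure; % is scaled to controls: 0 for no effect and ±100 for the full control effect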); conditions: TR-UAS-bla HEK293, beta-lactamase ratio, antagonist mode, 18 h
Method in brief: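 Inhibition of T3-driven (0.4nM final) beta-lactamase reporter activity was measured over 0.59 nM to 92 uM compound after 18 h at 37 C. The cells were GripTite HEK293 TR-UAS-bla in charcoal/dextran-stripped serum, with CCF4 ratio read-out and IC50 from Hill fits.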

[7] = biological target: Voltage-gated inwardly rectifying potassium channel KCNH2 (Homo sapiens) (UniProt Q12809); assay: qHTS Assay for Small Molecule Inhibitors of the Human hERG Channel Activity (AID 588834; active = well fitted inhibition curve with a large enough effect;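 also: top concentration of the series differs between compounds; % is scaled to controls: 0 for no effect and ±100 for the full control effect; lower thallium flux fluorescence means stronger hERG block; nearly all actives have a fitted effect of over 50% in size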); conditions: U2OS BacMam hERG, FluxOR thallium flux fluorescence; series mostly up to 92.2 µM
Voltage-gated inwardly rectifying potassium channel KCNH2 (Homo sapiens), sequence (Q12809 whole entry, looked up): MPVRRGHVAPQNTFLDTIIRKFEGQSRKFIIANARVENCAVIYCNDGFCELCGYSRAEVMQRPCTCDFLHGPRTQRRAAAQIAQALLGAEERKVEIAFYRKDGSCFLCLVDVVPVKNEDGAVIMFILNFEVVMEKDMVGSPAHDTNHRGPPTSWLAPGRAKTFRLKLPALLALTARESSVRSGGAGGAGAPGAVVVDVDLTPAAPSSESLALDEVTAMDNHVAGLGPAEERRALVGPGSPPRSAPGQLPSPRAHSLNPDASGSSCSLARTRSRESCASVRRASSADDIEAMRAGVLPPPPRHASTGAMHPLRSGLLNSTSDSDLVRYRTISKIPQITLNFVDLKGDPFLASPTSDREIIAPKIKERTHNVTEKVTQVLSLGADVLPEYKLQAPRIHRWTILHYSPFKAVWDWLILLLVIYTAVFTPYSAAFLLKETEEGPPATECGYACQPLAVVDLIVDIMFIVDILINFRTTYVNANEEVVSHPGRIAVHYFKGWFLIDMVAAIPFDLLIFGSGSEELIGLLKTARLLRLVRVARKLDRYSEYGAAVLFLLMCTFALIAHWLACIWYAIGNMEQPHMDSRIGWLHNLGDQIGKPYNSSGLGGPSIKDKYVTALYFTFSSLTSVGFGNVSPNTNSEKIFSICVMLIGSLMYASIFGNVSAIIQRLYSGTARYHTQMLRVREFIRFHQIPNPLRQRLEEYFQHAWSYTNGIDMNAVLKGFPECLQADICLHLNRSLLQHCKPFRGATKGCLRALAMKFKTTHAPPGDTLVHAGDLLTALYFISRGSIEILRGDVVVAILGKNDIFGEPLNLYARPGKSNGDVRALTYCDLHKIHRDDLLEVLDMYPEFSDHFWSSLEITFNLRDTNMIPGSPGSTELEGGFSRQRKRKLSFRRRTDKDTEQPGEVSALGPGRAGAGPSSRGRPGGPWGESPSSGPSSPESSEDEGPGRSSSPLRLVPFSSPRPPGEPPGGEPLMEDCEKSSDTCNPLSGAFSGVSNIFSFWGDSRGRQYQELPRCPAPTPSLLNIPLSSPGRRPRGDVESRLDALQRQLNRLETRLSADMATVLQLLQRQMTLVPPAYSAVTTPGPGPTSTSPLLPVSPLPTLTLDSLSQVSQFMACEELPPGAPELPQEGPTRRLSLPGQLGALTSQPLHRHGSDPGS
Method in brief: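 Blockade is seen as reduced FluxOR thallium-flux fluorescence in U2OS cells expressing hERG from a BacMam construct, in Opti-MEM with 2% FCS. Concentration-response data fitted to the Hill equation for AC50.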

[8] = qHTS assay for small molecule agonists of the antioxidant response element (ARE) signaling pathway (AID 651741; active = well fitted activation curve with a large enough effect in the signal ratio; the % refers to the signal ratio; also: potency is read from the fitted curve at half-maximal effect; as to activation: % of control where 0% means no effect); conditions: HepG2 ARE-bla reporter, beta-lactamase FRET ratio, 16 h; series mostly up to 96 µM
Method in brief: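 Seeding 2,000 ARE-bla HepG2 cells per well preceded a 5 h incubation at 37 C/5% CO2 and a 16 h compound exposure at 37 C. Beta-lactamase reporter activity was then quantified by fluorescence after 2 h with LiveBLAzer B/G FRET substrate.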

[9] = qHTS assay for small molecule activators of the p53 signaling pathway (AID 651743; active = well fitted activation curve with a large enough effect in the signal ratio, not every such curve was filed as active; the % refers to the signal ratio; also: % of control where 0% means no effect); conditions: HCT-116 p53RE-bla, beta-lactamase FRET ratio, 16 h; stronger effect = higher value
Method in brief: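 Screen for p53 pathway agonists uses stably transfected p53RE-bla HCT-116 cells, 4,000 per well, treated 16 h at 37 C with compounds in DMSO.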

[10] = qHTS assay for small molecule activators of the nuclear factor-kappa B (NF-kB) signaling pathway (AID 651749; active = well fitted activation curve with a large enough effect in the signal ratio; the % refers to the signal ratio; also: % of control where 0% means no effect); conditions: NF-kB-bla ME-180 cells, beta-lactamase FRET ratio, 16 h; stronger effect = higher value
Method in brief: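 Stably transfected ME-180 line; NF-kB response element upstream of beta-lactamase. Treatment: compound or DMSO, 16 hr. Detection: fluorescent FRET substrate.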

SMILES: Cc1nc2ccc(Cl)cc2[nH]1
- max response [1]: -24.2%
- outcome [2]: inactive
- outcome [3]: inactive
- max response [4]: -9.52%
- max response [5]: -12.1% (inactive)
- activity change % (negative = inhibition) [6]: 9.04% (inactive)
- Potency [7]: inactive
- Potency [8]: inactive
- activation [9]: -1.34% (inactive)

SMILES: CC(C)Cc1nccs1
- max response [1]: -0.474%
- outcome [2]: inactive
- outcome [3]: inactive
- max response [4]: -5.6%
- max response [5]: 12.1% (inactive)
- activity change % (negative = inhibition) [6]: 0.497% (inactive)
- Potency [7]: inactive
- Potency [8]: inactive

SMILES: CCCCC(CC)C(=O)O (stereo not given)
- max response [1]: 12.4%
- outcome [2]: inactive
- outcome [3]: inactive
- max response [4]: -3.23%
- max response [5]: 4.48% (inactive)
- activity change % (negative = inhibition) [6]: -2.96% (inactive)
- Potency [7]: inactive
- Potency [8]: inactive

SMILES: CC(=O)OC(C)C
- max response [1]: 0.6%
- outcome [2]: inactive
- outcome [3]: inactive
- max response [4]: 7.8%
- max response [5]: 7.02% (inactive)
- activity change % (negative = inhibition) [6]: 7.16% (inactive)
- Potency [7]: inactive
- Potency [8]: inactive
- activation [9]: -0.528% (inactive)

SMILES: COc1ccc(N)c(OC)c1
- max response [1]: -3.88%
- outcome [2]: inactive
- outcome [3]: inactive
- max response [4]: -0.758%
- max response [5]: -1.72% (inactive)
- activity change % (negative = inhibition) [6]: -1.14% (inactive)
- Potency [7]: inactive

SMILES: CC(=O)c1ccc([N+](=O)[O-])cc1
- max response [1]: -7.91%
- outcome [2]: inactive
- outcome [3]: inactive
- max response [4]: 4.7%
- max response [5]: 1.74% (inactive)
- activity change % (negative = inhibition) [6]: -0.995% (inactive)
- Potency [7]: inactive

SMILES: CCN(C(=O)N(CC)c1ccccc1)c1ccccc1
- max response [1]: 6.15%
- outcome [2]: inactive
- outcome [3]: inactive
- max response [4]: -7.14%
- max response [5]: 0.622% (inactive)
- activity change % (negative = inhibition) [6]: 1.82% (inactive)
- Potency [7]: inactive
- Potency [8]: inactive

SMILES: Cc1ccc(C#N)cc1
- max response [1]: 3.27%
- outcome [2]: inactive
- outcome [3]: inactive
- max response [4]: -3.82%
- max response [5]: 0.597% (inactive)
- activity change % (negative = inhibition) [6]: 4.16% (inactive)
- Potency [7]: inactive

SMILES: Clc1ccccn1
- max response [1]: -14.3%
- outcome [2]: inactive
- outcome [3]: inactive
- max response [4]: -9.05%
- max response [5]: 21.3% (inactive)
- activity change % (negative = inhibition) [6]: -6.15% (inactive)
- Potency [7]: inactive
- Potency [8]: inactive
- activation [9]: -3.75% (inactive)

SMILES: Cc1ccc(C)c(O)c1
- max response [1]: 0.17%
- outcome [2]: inactive
- outcome [3]: inactive
- max response [4]: -5.88%
- max response [5]: 6.26% (inactive)
- activity change % (negative = inhibition) [6]: 1.01% (inactive)
- Potency [7]: inactive
- Potency [8]: inactive

SMILES: O=[N+]([O-])c1cc(C(F)(F)F)ccc1Cl
- max response [1]: -4.02%
- outcome [2]: inactive
- outcome [3]: inactive
- max response [4]: -1.67%
- max response [5]: -6.84% (inactive)
- activity change % (negative = inhibition) [6]: -5.36% (inactive)
- Potency [7]: inactive
- Potency [8]: inactive
- activation [9]: -0.0124% (inactive)

SMILES: ClC/C=C/CCl
- max response [1]: -8.83%
- outcome [2]: inactive
- outcome [3]: inactive
- max response [4]: -5.15%
- max response [5]: 0.33% (inactive)
- activity change % (negative = inhibition) [6]: 19.3% (inactive)
- Potency [7]: inactive

SMILES: Nc1nc(CC(=O)O)cs1
- max response [1]: -4.19%
- outcome [2]: inactive
- outcome [3]: inactive
- max response [4]: -14%
- max response [5]: -13.3% (inactive)
- activity change % (negative = inhibition) [6]: 1.64% (inactive)
- Potency [7]: inactive
- Potency [8]: inactive
- activation [9]: -1.45% (inactive)

SMILES: Nc1cc(S(=O)(=O)O)ccc1O
- max response [1]: 6.72%
- outcome [2]: inactive
- outcome [3]: inactive
- max response [4]: 0.685%
- max response [5]: 10% (inactive)
- activity change % (negative = inhibition) [6]: 6.95% (inactive)
- Potency [7]: inactive
- Potency [8]: inactive
- activation [9]: -1.55% (inactive)

SMILES: CCCCC/C=C/C=C/C=O
- max response [1]: -6.95% and 20%
- outcome [2]: inactive
- outcome [3]: inactive
- max response [4]: -1.35% and -13.3%
- max response [5]: 1.5% (inactive) and -3.35% (inactive)
- activity change % (negative = inhibition) [6]: 6.77% (inactive) and -0.205% (inactive)
- Potency [7]: inactive
- Potency [8]: 48.6 µM (active)
- activation [9]: -11.3% (inactive)
- activation [10]: -1.4% (inactive) and -2.02% (inactive)

SMILES: CC1(N)CCC(C(C)(C)N)CC1 (stereo not given)
- max response [1]: -6.34%
- outcome [2]: inactive
- outcome [3]: inactive
- max response [4]: 4.37%
- max response [5]: 0.335% (inactive)
- activity change % (negative = inhibition) [6]: -1.11% (inactive)
- Potency [7]: inactive
- Potency [8]: inactive
- activation [9]: 0.302% (inactive)
- activation [10]: -1.08% (inactive)

SMILES: Cc1cc(C(=O)O)ccc1[N+](=O)[O-]
- max response [1]: -3.52%
- outcome [2]: inactive
- outcome [3]: inactive
- max response [4]: -3.81%
- max response [5]: 36.9% (inactive)
- activity change % (negative = inhibition) [6]: 7.48% (inactive)
- Potency [7]: inactive
- Potency [8]: inactive
- activation [9]: -0.415% (inactive)

SMILES: Cc1ccc(C)o1
- max response [1]: 16.3%
- outcome [2]: inactive
- outcome [3]: inactive
- max response [4]: 5.87%
- max response [5]: -4.44% (inactive)
- activity change % (negative = inhibition) [6]: -3.98% (inactive)
- Potency [7]: inactive
- Potency [8]: inactive
- activation [9]: -6.1% (inactive)

SMILES: O=C1OC(=O)c2c(Cl)c(Cl)c(Cl)c(Cl)c21
- max response [1]: -5.89% and -6.44%
- outcome [2]: inactive
- outcome [3]: inactive
- max response [4]: -4.9% and 1.94%
- max response [5]: 0.977% (inactive) and -5.45% (inactive)
- activity change % (negative = inhibition) [6]: -1.32% (inactive) and -1.29% (inactive)
- Potency [7]: inactive
- Potency [8]: inactive
- activation [9]: -2.26% (inactive) and 13.1% (inactive)

SMILES: CCOCC(=O)O
- max response [1]: -7.45%
- outcome [2]: inactive
- outcome [3]: inactive
- max response [4]: 2.97%
- max response [5]: 4.52% (inactive)
- activity change % (negative = inhibition) [6]: 4.7% (inactive)
- Potency [7]: inactive
- Potency [8]: inactive
- activation [9]: -3.4% (inactive)
- activation [10]: 0.266% (inactive)

SMILES: CC(=O)Nc1ccc(C)cc1
- max response [1]: -6.19%
- outcome [2]: inactive
- outcome [3]: inactive
- max response [4]: -3.72%
- max response [5]: 5.73% (inactive)
- activity change % (negative = inhibition) [6]: 8.42% (inactive)
- Potency [7]: inactive
- Potency [8]: inactive
- activation [9]: -3.2% (inactive)
- activation [10]: 1.33% (inactive)

SMILES: O=C1OC(=O)c2cc([N+](=O)[O-])ccc21
- max response [1]: 18.2%
- outcome [2]: inactive
- outcome [3]: inactive
- max response [4]: 10.4%
- max response [5]: 1.57% (inactive)
- activity change % (negative = inhibition) [6]: 7.82% (inactive)
- Potency [7]: inactive
- Potency [8]: inactive
- activation [9]: 1.53% (inactive)

SMILES: CC(=O)CCc1ccccc1
- max response [1]: -7.54%
- outcome [2]: inactive
- outcome [3]: inactive
- max response [4]: -0.836%
- max response [5]: 0.594% (inactive)
- activity change % (negative = inhibition) [6]: 12% (inactive)
- Potency [7]: inactive
- Potency [8]: inactive
- activation [9]: -1.61% (inactive)
- activation [10]: 0.0566% (inactive)
